Hit rate of the full screen: of about 2,200 compounds, about 480 (22%) were called active. How the calls were made is not given here. Not all results are given here. Potency and affinity values are given separately.
Assay: S. Typhimurium GFP fluorescence modified counterscreen for PhoP regulon inhibitor project dose response (AID 1981);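 further: 0% = induced DMSO wells and 100% = uninduced wells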
Conditions: 4 h; series mostly up to 150 µM; inhibition: at the top concentration

| Compound | inhibition |
| --- | --- |
| O=C(CCN1C(=O)COc2ccccc21)NCCN1CCOCC1 | -33.9% (inactive) |
| C#CCn1c(=NC(=O)c2cc(Cl)sc2Cl)sc2cc(S(N)(=O)=O)ccc21 | 7.48% (inactive) |
| CCN(CC)S(=O)(=O)c1ccc(C(=O)N2CCN=C2SCc2cccnc2)cc1 | 9.39% (inactive) |
| Cc1ccc(Nc2cc(C)c3ccc(O)cc3n2)cc1C | -9.87% (inactive) |
| Cc1ccc(Nc2cc(C)c3c(O)cccc3n2)cc1C | 28.9% (inactive) |
| Cc1cc(O)ccc1Nc1nc2ccccc2nc1Nc1ccc(O)cc1C | 23.1% (inactive) |
| Cc1cc(Nc2ccccc2)nc2cc(O)ccc12 | 7.5% (inactive) |
| c1ccc(-n2cnc3cc(NCc4ccccn4)ccc32)cc1 | -5.78% (inactive) |
| CCOC(=O)c1[nH]c2ccccc2c1NC(=O)C(C)(C)C | -11% (inactive) |
| Cn1cc(C(CC(=O)O)C(=O)O)c2ccccc21 (configuration not stated) | -12.2% (inactive) |
| CCOc1ccc(-n2c(SCc3nc(-c4ccc(C)cc4)no3)nnc2-c2ccncc2)cc1 | -16.5% (inactive) |
| c1cncc(-c2nc(N3CCOCC3)c3ccccc3n2)c1 | -16.8% (inactive) |
| O=c1[nH]c2cc3c(cc2cc1CN(CCc1ccccc1)Cc1nnnn1CC1CCCO1)OCO3 (configuration not stated) | -25.9% (inactive) |
| CCn1c(=O)c(=O)[nH]c2cc(C(=O)NCC3CCCCC3)ccc21 | -9% (inactive) |
| CCOC(=O)CNS(=O)(=O)c1c(C)noc1C | -22.1% (inactive) |
| CC1=CC2=NC(=O)/C(=C\c3cc(C)n(-c4ccc(F)cc4)c3C)C(=N)N2O1 | -3.44% (inactive) |
| Cc1ccc(C(=O)CSC2=C(C#N)C(c3ccco3)CC(=O)N2)c(C)c1 (configuration not stated) | 5.92% (inactive) |
| COCCNC(=S)N(Cc1cccnc1)Cc1ccc(OC)c(OC)c1 | -2.44% (inactive) |
| COc1ccc(NC(=O)ON=C2c3ccccc3-c3ccccc32)cc1 | -8.68% (inactive) |
| COC(=O)c1cc(C#N)c(Oc2ccccc2OC)nc1C | -4.37% (inactive) |
| O=C(Cn1nc(C(F)(F)F)c2c1CCCCC2)N1CCOCC1 | -3.81% (inactive) |
| Cc1ccc2occ(/C=N/O)c(=O)c2c1 | 19.3% (inactive) |
| C#CCOc1ccc(/C=C2\SC(=S)N(Cc3cccnc3)C2=O)cc1 | -3.35% (inactive) |
| c1ccc2oc(SCc3cn4ccccc4n3)nc2c1 | -8.39% (inactive) |
| Cc1cc(NC(=O)c2ccco2)ccc1-n1cnnn1 | -22.4% (inactive) |
| CCOc1ccccc1Nc1nc2ccccc2n2cnnc12 | 1.65% (inactive) |

| Compound | inhibition |
| --- | --- |
| CCn1c(=O)c2c(O)cc(=O)oc2c2ccccc21 | 5.61% (inactive) |
| Cc1nc([N+](=O)[O-])c(Br)n1CC(=O)c1ccccc1 | 23.7% (inactive) |
| C=CCNc1ncnc2ccc(Br)cc12 | -12.8% (inactive) |
| O=c1c2c(-c3ccccc3)csc2nc2c3ccccc3c(NCCN3CCOCC3)nn12 | 8.44% (inactive) |
| COc1ccc(NC(=O)CSc2nnc(-c3cccs3)n2Cc2ccco2)cc1OC | -16.9% (inactive) |
| CCSc1nc(C2CC2)cc(-c2cccs2)c1C#N | -1.65% (inactive) |
| c1ccc2cc(CSCc3nc4ccccc4[nH]3)ccc2c1 | 13.8% (inactive) |
| Cc1ccc(NC(=O)COC(=O)C2(c3ccc(Cl)cc3)CCCC2)cc1 | -16.8% (inactive) |
| O=C(CSc1nnc(-c2cccnc2)o1)OC1CCCCC1 | -25.1% (inactive) |
| COc1cccc(NS(=O)(=O)c2c(C)cc(C)cc2C)c1 | 7.36% (inactive) |
| c1ccc2c(C3=NNC(=NC4CC4)SC3)c[nH]c2c1 | -24.9% (inactive) |
| COc1ccc(NC(=O)CSc2nc(C)cs2)cc1OC | -5.4% (inactive) |
| c1ccn2c(CNc3ncnc4sccc34)nnc2c1 | -17.6% (inactive) |
| CCCCOC(=O)CCNc1n[nH]c(=O)[nH]c1=O | 0.14% (inactive) |
| O=C(Nc1ccc(NC(=O)C23CC4CC(CC(C4)C2)C3)cn1)c1ccco1 | -13.3% (inactive) |
| COC(=O)CCC(=O)Nc1ccc(OC)cc1 | 0.92% (inactive) |
| CC(=O)N/N=C/c1ccc(OCCOc2ccc(Br)cc2)cc1 | -23.2% (inactive) |
| O=C1CCCc2c1cc(C(=O)NCc1ccco1)c(=O)n2-c1ccc(Cl)cc1 | -3.88% (inactive) |
| COc1ccc(OC)c(C2=Nn3c(nnc3-c3cc(OC)c(OC)c(OC)c3)SC2)c1 | -4.61% (inactive) |
| N[C@H](CSCc1ccccc1)C(=O)Nc1ccc([N+](=O)[O-])cc1 | 5.75% (inactive) |
| O=C(Cc1ccc(Cl)cc1)NNS(=O)(=O)c1ccc([N+](=O)[O-])cc1 | -10.4% (inactive) |
| Cc1ccc(CSCc2nc3ccccc3[nH]2)cc1 | 8.08% (inactive) |
| CN1CCCC(OC(=O)CCCC(=O)OC2CCCN(C)C2)C1 (configuration not stated) | 2.83% (inactive) |
| O=C(c1ccc(Oc2ccccc2)cc1)c1nc2c(n1O)CCCC2 | 23.6% (inactive) |
| CC1CC(C)CN(CCCSc2ccccc2)C1 (configuration not stated) | -12% (inactive) |
| CC(Nc1ccc(Br)cn1)c1cc(Cl)ccc1O (configuration not stated) | 15.7% (inactive) |

| Compound | inhibition |
| --- | --- |
| O=C(CN1CCN(c2ccccn2)CC1)Nc1ccc(Oc2ccccc2)cc1 | 0.24% (inactive) |
| Cc1nn2c(=O)cc(CSc3nc4ccccc4[nH]3)nc2s1 | 5.25% (inactive) |
| CC(=Nc1c(C)n(C)n(-c2ccccc2)c1=O)c1c(O)n(Cc2ccccc2)c(=O)[nH]c1=O | -0.46% (inactive) |
| Cc1cc2nn(-c3ccccc3)nc2cc1NC(=O)c1cccs1 | -22.9% (inactive) |
| NNC(=O)CNC(c1ccccc1)c1cc(Br)ccc1NC(=O)c1ccc(Br)cc1 (configuration not stated) | 19% (inactive) |
| O=C(/C=C/c1ccco1)N/C(=C\c1ccccc1)C(=O)NCCc1nc2ccccc2[nH]1 | -0.03% (inactive) |
| O=C(O)CCc1nn2c3ccccc3n(CCN3CCCCC3)c2nc1=O | 4% (inactive) |
| O=C(NCc1cccs1)[C@@H]1CSC2c3ccccc3C(=O)N21 (some centres not stated) | 2.31% (inactive) |
| CC(C(=O)NC1CCCc2ccccc21)N1CCN(Cc2ccc3c(c2)OCO3)CC1 (configuration not stated) | -1.02% (inactive) |
| Cc1ccc(NC2CC(=O)N(Cc3ccccc3)C2=O)cc1 (configuration not stated) | -19.2% (inactive) |
| NC(=O)C1(NC(=O)[C@@H]2CC3(CC(c4cccc(NC(=O)[C@@H]5CCC(=O)N5)c4)=NO3)CN2C(=O)Cc2ccc(Cl)cc2)CC1 (some centres not stated) | -10.6% (inactive) |
| Cc1ccc(C=Nc2ccccc2C(N)=O)s1 | -22% (inactive) |
| CC(=O)Nc1ccc(-c2nnc(SCc3c(C)cc(C)cc3C)n2C)cc1 | 8.18% (inactive) |
| O=C(NCc1cccs1)c1cccc(Nc2nc3ccc(Br)cc3[nH]2)c1 | 5.95% (inactive) |
| Nc1c(C(=O)NCCc2ccc(Cl)cc2)sc2ccc(S(=O)(=O)N3CCCCC3)cc12 | 2% (inactive) |
| CCCCCCCCNc1ncnc2ccccc12 | 21.5% (inactive) |
| Clc1ccc(OCCn2ccnc2)c(Br)c1 | 4.2% (inactive) |
| Cc1ccc(N2C(=O)CC(Nc3ccccc3)C2=O)cc1 (configuration not stated) | -5.83% (inactive) |
| COC(=O)c1sccc1N/N=C(\C)c1ccc(F)c(Cl)c1 | 4.52% (inactive) |
| CCN(CC(=O)N1CCN(Cc2ccccc2)CC1)S(=O)(=O)c1ccc(F)cc1 | -7.07% (inactive) |
| O=C(Nn1c(O)c(C=C2N=c3ccccc3=N2)sc1=S)c1ccc(Cl)cc1 | -10.5% (inactive) |
| C=CCn1c(SCC(=O)Nc2nnc(CC)s2)nnc1-c1cccnc1 | -22.6% (inactive) |
| CN(c1ccccc1)S(=O)(=O)c1ccc(C(=O)Nc2nnc(-c3ccc(F)cc3)o2)cc1 | -10.1% (inactive) |
| Cc1ccc(C)c(NC(=O)C(Sc2nnc(-c3cccs3)o2)c2ccccc2)c1 (configuration not stated) | 3.64% (inactive) |
| Cc1cc(-c2c(C)n([O-])c(C)c(C)[n+]2=O)ccc1F | -12.9% (inactive) |
| COc1cc(C(=O)NC(=S)Nc2ccc3oc(=O)ccc3c2)cc(OC)c1OC | -16.2% (inactive) |

| Compound | inhibition |
| --- | --- |
| CC1(C)CC(=O)C2=C(C1)OC1=C(C(=O)CC(C)(C)C1)C2c1ccc(O)cc1O | 17.2% (inactive) |
| Cc1cc(Nc2ccccc2F)n2ncnc2n1 | -1.64% (inactive) |
| C/C(=N\N=C(/N)SC1CC(=O)N(c2cccc(Cl)c2)C1=O)c1cccs1 (configuration not stated) | 6.99% (inactive) |
| CCCCCCNCc1cccc(Br)c1 | -5.86% (inactive) |
| Cc1ccccc1NC(=O)Nc1cccs1 | 0.01% (inactive) |
| O=C(c1cc(-c2cccs2)nc2ccccc12)N1CCN(c2ccccc2O)CC1 | 39.2% (inactive) |
| CCC1=NNc2cccc3c(OC)ccc1c23 | -16.9% (inactive) |
| O=C1Nc2ccccc2C12OCC1(CO2)COC2(OC1)C(=O)Nc1ccccc12 (configuration not stated) | 35% (inactive) |
| Cc1ccc2nc(SCC(=O)NCc3ccco3)[nH]c2c1 | -4.71% (inactive) |
| Cc1ccc(C(C)C)c(OCC(=O)N2CCN(Cc3nc4cc([N+](=O)[O-])ccc4n3C)CC2)c1 | 1.95% (inactive) |
| Cc1cc(C)cc(-n2nc(C)cc2N)c1 | -5.73% (inactive) |
| CCCN1C(=O)SC(CC(=O)Nc2ccc(Br)cc2)C1=O (configuration not stated) | 4.65% (inactive) |
| Cn1c(NCc2cccs2)nc2ccccc21 | -15.4% (inactive) |
| CC1CCC(C(C)C)C(OC(=O)Cn2c(-c3ccc(Cl)cc3)[n+](C)c3ccccc32)C1 (configuration not stated) | 24.2% (inactive) |
| CC(C)[C@@H]1CC[C@@H](C)C[C@H]1OC(=O)C[n+]1cc(-c2ccc(Cl)cc2)n2c1CCCCC2 | 7.76% (inactive) |
| NC[C@@]12CCCC1C1CCC2C1 (some centres not stated) | -33.1% (inactive) |
| CN(C)S(=O)(=O)Oc1ccsc1C(=O)Nc1ccccc1Cl | -4.31% (inactive) |
| COC(=O)c1cccc(NC(=O)CCCOc2ccccc2)c1 | -9.35% (inactive) |
| O=C(CSC1CC(=O)N(CCc2ccccc2)C1=O)Nc1cccc(Cl)c1 (configuration not stated) | 18.6% (inactive) |
| Nc1ccc2nc(SCC(=O)Nc3ccc(N4CCOCC4)c(Cl)c3)sc2c1 | 4.06% (inactive) |
| Cc1cccc(NC(=O)CCC(=O)OCc2ccc(Br)cc2)c1 | -11.4% (inactive) |
| Cc1nc2ccccc2n1CC(=O)N/N=C\C=C\c1ccccc1 | 3.06% (inactive) |
| O=C(CCN1C(=O)c2ccccc2C1=O)Nc1ccc(-c2cn3ccsc3n2)cc1 | -5.3% (inactive) |
| CC(C)(C)n1ncc2c(=O)n(CC(=O)Nc3ccc4c(c3)OCO4)cnc21 | 4.98% (inactive) |
| O=C1NC(=Nc2ccccc2)/C(=C/c2ccco2)S1 | 14.3% (inactive) |
| COC(=O)c1ccc(CSc2nnnn2-c2ccccc2)o1 | -0.29% (inactive) |

| Compound | inhibition |
| --- | --- |
| O=C1c2ccccc2C(=O)N1CCCc1nc(-c2ccccn2)no1 | 1.57% (inactive) |
| O=C(/C=C/c1ccccc1)N/C(=C/c1ccccc1)C(=O)N1CCOCC1 | -23% (inactive) |
| C=CCOc1ccc(Br)cc1/C=N/O | -2.94% (inactive) |
| CCCOc1ccc(Br)cc1CSC(=N)N | 39.9% (inactive) |
| COC(=O)c1ccc(NC(=O)c2ccc(N(C)S(C)(=O)=O)cc2)cc1 | 1.77% (inactive) |
| CC1CCCCN1CCNS(=O)(=O)c1ccc2c(c1)oc(=O)n2C (configuration not stated) | -2.5% (inactive) |
| O=C1NC2=C(CCc3ccccc32)C(c2ccc(Br)cc2)N1 (configuration not stated) | -14.1% (inactive) |
| Cc1ccccc1NC(=O)c1ccc(-n2cncn2)nc1 | 2.26% (inactive) |
| CCc1nc2ccccc2c2nc3ccccc3n12 | -2.87% (inactive) |
| CCOC(=O)CC(=O)CSc1nc2c(c(C)c1C#N)CCC2 | -1.08% (inactive) |
| N/C(=N\c1nc2ccccc2o1)NC(=O)c1ccccc1F | -12.1% (inactive) |
| Oc1ccc(/C=N/NC2=NCCCCC2)c(O)c1 | 5.44% (inactive) |
| Oc1ccc(/C=N/n2cnn(Cc3ccccc3Cl)c2=S)c(O)c1 | 3.42% (inactive) |
| CC(=O)Nc1cc(N=Cc2ccc(O)cc2O)c(Cl)cc1Cl | 33.6% (inactive) |
| CC1C(=O)NN=C1C(=O)N/N=C\c1ccc(O)cc1O (configuration not stated) | -28.1% (inactive) |
| O=C(N/N=C/c1ccc(O)cc1O)/C(=C/c1ccccc1)CCO | 7.5% (inactive) |
| Cc1ccc2nc(SCCCCOc3ccccc3)[nH]c2c1 | -12.1% (inactive) |
| CCOC(=O)CN1C(=O)C(C)(C)Oc2ccc(C(=O)Nc3ccccc3OC)cc21 | -3.35% (inactive) |
| O=C(Nc1cc(C(F)(F)F)ccc1N1CCOCC1)c1ccc(Br)o1 | -20.1% (inactive) |
| COc1ccc(C)cc1NC(=O)C(Sc1nnc(-c2ccncc2)n1-c1ccc(Cl)cc1)c1ccccc1 (configuration not stated) | -3.05% (inactive) |
| Cc1ccc(N=Cc2sc(O)c3ccccc23)cc1 | -19.9% (inactive) |
| O=C1CSC(=S)N1c1ccc(F)cc1 | 18.8% (inactive) |
| CC(=O)Nc1nc(-c2ccc(Cl)cc2)nc(C)c1C(C)=O | -11.7% (inactive) |

Reference: PubChem BioAssay AID1981 (Southern Research Specialized Biocontainment Screening …, 2009)
